We go through 23 molecules from PubChem BioAssay (Tox21).

Molecules are shown by their SMILES. Values joined by “and” are separate entries in the source; they are usually repeats but may differ in a detail not shown here. Equal entries are not always repeated. Records with an inconclusive call do not appear. Some compounds were tested as several samples or in several runs, with calls that do not always agree. Active and inactive are the calls of the source. Unless noted, the call rests on the fitted dose curve; in most records, active means well fitted curve in the direction sought with a large enough effect in the repeat runs; inconclusive means weak or mixed curves; inactive means no such curve, though single readings can be large; an effect the other way counts as inactive or inconclusive. Residues, ends and D or L forms follow the SMILES beside them.

Assay [1] can be described thus: qHTS assay for small molecule agonists of the p53 signaling pathway (AID 651631; calls by dose curve; further: nearly all actives have a fitted effect of over 15% in size). The gist of the method:
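p53RE-bla HCT-116 cells; compounds 16 h, 37 °C; LiveBLAzer B/G FRET substrate 2 h RT; fluorescence intensity read-out, qHTS format.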

Assay [2] can be described thus: qHTS assay for small molecules that induce genotoxicity in human embryonic kidney cells expressing luciferase-tagged ATAD5 (AID 651632). Further: nearly all actives have a fitted effect of over 15% in size. The gist of the method:
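ATAD5-luc HEK293T, 2,000 cells/well; cpd or DMSO pin-transferred; 16 hr, 37C/5% CO2; Amplite 30 min RT; luminescence.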

A short description of assay [3]: qHTS assay for small molecule agonists of the p53 signaling pathway - cell viability (AID 651633; calls by dose curve;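 further: p53RE-bla HCT reporter cells with a stable beta-lactamase p53 reporter; series mostly up to about 83 µM; nearly all actives have a fitted effect of over 30% in size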). In a few lines: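 p53RE-bla cells were treated with compound for 16 hours at 37 C. Cytotoxicity was then measured as CellTiter-Glo luminescence after 30 min at room temperature.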
Assay [4] in a line: qHTS assay for small molecules that induce genotoxicity in human embryonic kidney cells expressing luciferase-tagged ATAD5 - cell viability (AID 651634; calls by dose curve; further: nearly all actives have a fitted effect of over 25% in size; further: potency means the concentration at half of the fitted maximal effect). In a few lines:
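Fluorescence from CellTiter-Fluor, reporting protease activity within live cells, served as the viability read-out. HEK293T cells carrying luciferase-tagged ATAD5 had been treated with compound for 15.5 hr at 37C.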

The nature of assay [5]: qHTS assay for small molecule disruptors of the mitochondrial membrane potential - cell viability (AID 720634; calls by dose curve; further: nearly all actives have a fitted effect of over 20% in size; further: potency means the concentration at half of the fitted maximal effect). The gist of the method:
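Cells: HepG2, 2,000/well, attached overnight. Compound 1 hr, 37 C/5% CO2. +m-MPI dye, +CellTiter-Glo 30 min RT. Readout: luminescence (ATP).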

Assay [6] is described as follows: qHTS assay for small molecule disruptors of the mitochondrial membrane potential (AID 720635). Further: potency means the concentration at half of the fitted maximal effect. In a few lines: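 HepG2 cells exposed to compound 1 hr at 37C, then Mito-MPS dye 30 min. Ratio read of aggregate (540/590 nm) versus monomer (490/535 nm) fluorescence.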
A short description of assay [7]: qHTS assay to test for compound auto fluorescence at 590 nm (red) in HepG2 cells (AID 720674). In a few lines:
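HepG2 cells, 2,000 per well in MEM with 10% FBS, attached overnight at 37 C, then got 23 nL compound or DMSO. After 1 hr at 37 C, 5% CO2, red fluorescence was read at 540/590 nm against Rose Bengal sodium as reference.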

The nature of assay [8]: qHTS assay to test for compound auto fluorescence at 535 nm (green) in HepG2 cells (AID 720675).
Assay [9] in a line: qHTS assay to test for compound auto fluorescence at 590 nm (red) in HEK293 cells (AID 720679). The gist of the method:
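Red autofluorescence, HEK293 cells: 2,000 cells/well; attach 4-5 hr 37C; add 23 nL cpd or DMSO; incubate o/n 37C 5% CO2; read Ex540/Em590; Rose Bengal sodium reference.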

A short description of assay [10]: qHTS assay to test for compound auto fluorescence at 460 nm (blue) in HEK293 cells (AID 720678). In a few lines:
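Intrinsic compound fluorescence is recorded in live HEK293 cultures after overnight incubation at 37C, 5% CO2, using excitation 405 nm and emission 460 nm. Values are referenced to triamterene.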

Consider `CC(=O)NS(=O)(=O)c1ccc(N)cc1`, for which the Potency result in assay [1], in assay [2], in assay [3], in assay [4], in assay [5] and in assay [6] was “inactive” each time. For the same molecule, the molecule was classed as inactive in assay [7], in assay [8] and in assay [9].
In the case of `Cc1cc(=O)[nH]c(=S)[nH]1`, the Potency entry in [1], in assay [2], in assay [3], in assay [4], in assay [5] and in assay [6] was “inactive” each time. Also, the result in assay [7], in assay [8] and in assay [9] was inactive.
As for `CCCNC(=O)NS(=O)(=O)c1ccc(Cl)cc1`, the Potency result in [1], in assay [2], in assay [3], in assay [4], in assay [5] and in assay [6] was “inactive” in each case. Moreover, the molecule was classed as inactive in assay [7], in assay [8], in assay [10] and in assay [9].
`CC(O)CO` (stereo not given): the Potency result in assay [1], in assay [2], in [3], in assay [4], in [5] and in assay [6] was “inactive” throughout. The call in assay [7], in assay [8] and in assay [9] was inactive.
For `NC(=O)c1ccccc1O`, the Potency result in assay [1], in assay [2], in assay [3], in assay [4], in [5] and in [6] was “inactive” throughout. For the same molecule, the molecule was classed as inactive in [7], in assay [8], in assay [10] and in assay [9].
As to `CC1(C)[C@@H]2CC[C@@]1(C)C(=O)C2`, the Potency result in assay [1], in [2], in assay [3], in assay [4], in assay [5] and in assay [6] was “inactive” throughout. The molecule was classed as inactive in assay [7], in assay [8], in assay [10] and in assay [9].
Turning to `O=c1ccc2ccccc2o1`, the Potency result in assay [1], in assay [2], in assay [3], in assay [4], in assay [5] and in assay [6] was “inactive” each time. Also, the molecule was classed as inactive in assay [7], in assay [8] and in assay [9].
Turning to `CCOc1ccc(NC(=O)CC(C)O)cc1` (stereo not given), the Potency entry in assay [1], in assay [2], in [3], in assay [4], in [5] and in assay [6] was “inactive” in each case. Further, the molecule was classed as inactive in assay [7], in [8], in assay [10] and in assay [9].
As for `Nc1ccc(O)c(C(=O)O)c1`, the Potency entry in [1], in assay [2], in assay [3], in assay [4], in assay [5] and in assay [6] was “inactive” each time. For the same molecule, the molecule was called inactive in [7], in [8] and in [9].
Consider `COc1ccc2[nH]cc(CCNC(C)=O)c2c1`, for which the Potency entry in assay [1], in assay [2], in [3], in assay [4], in [5] and in assay [6] was “inactive” in each case. The result in [7], in assay [8], in assay [10] and in assay [9] was inactive.
`O=c1cc[nH]c(=S)[nH]1`: the Potency entry in assay [1], in assay [2], in assay [3], in assay [4], in assay [5] and in assay [6] was “inactive” throughout. Moreover, the call in assay [7], in assay [8], in assay [10] and in assay [9] was inactive.
For `CCCCC(CC)COC(=O)/C=C/c1ccc(OC)cc1` (stereo not given), the Potency result in assay [1], in [2], in assay [3], in assay [4] and in assay [5] was “inactive” each time. Moreover, the Potency in assay [6] is 54.2 µM (active). In addition, the call in [7], in [8] and in [9] was inactive.
As to `O=C(O)c1cccc([N+](=O)[O-])c1`, the Potency entry in assay [1], in assay [2], in assay [3], in assay [4], in assay [5] and in assay [6] was “inactive” each time. Moreover, the result in assay [7], in assay [8], in [10] and in [9] was inactive.
As for `CCCC(O)C(CC)CO` (stereo not given), the Potency entry in assay [1], in assay [2], in assay [3], in assay [4], in [5] and in [6] was “inactive” in each case. Also, the call in assay [7], in assay [8] and in assay [9] was inactive.
On to `O=C(O)c1[nH]n(-c2ccc(S(=O)(=O)O)cc2)c(=O)c1N=Nc1ccc(S(=O)(=O)O)cc1`, for which the Potency result in [1], in assay [2], in assay [3], in [5] and in assay [6] was “inactive” in each case. In assay [4], the Potency was 30.7 µM (active) and 57.1 µM (active). The call in [7], in assay [8], in assay [10] and in [9] was inactive.
Regarding `Cc1cc(=O)n(-c2ccccc2)n1C`, the Potency entry in assay [1], in assay [2], in [3], in assay [4], in assay [5] and in [6] was “inactive” each time. Also, the outcome in assay [7], in assay [8], in assay [10] and in assay [9] was inactive.
In the case of `Cc1ccc(O)cc1`, the Potency entry in assay [1], in [2], in assay [3], in assay [4], in [5] and in [6] was “inactive” each time. Further, the result in assay [7], in [8] and in assay [9] was inactive.
On to `Nc1ccn([C@H]2CC[C@@H](CO)O2)c(=O)n1`, for which the Potency result in assay [1], in assay [2], in assay [3], in [4], in [5] and in assay [6] was “inactive” in each case. Moreover, the molecule was classed as inactive in assay [7], in assay [8], in [10] and in [9].
Regarding `CC(O)CN(CCN(CC(C)O)CC(C)O)CC(C)O` (stereo not given), the Potency entry in assay [1], in assay [2], in assay [3], in [4], in assay [5] and in [6] was “inactive” in each case. The molecule was classed as inactive in assay [7], in assay [8], in assay [10] and in [9].
Turning to `COC(=O)[C@H](Cc1ccccc1)NC(=O)[C@@H](N)CC(=O)O` (H-Asp-Phe-OMe), the Potency result in [1], in assay [2], in assay [3], in [4], in assay [5] and in [6] was “inactive” each time. Besides, the call in assay [7], in assay [8], in assay [10] and in assay [9] was inactive.
For the molecule `CCCCOC(=O)CC(CC(=O)OCCCC)(OC(C)=O)C(=O)OCCCC`, the Potency entry in [1], in [2], in assay [3] and in assay [4] was “inactive” in each case. In addition, the Potency result is “inactive and 7.78 µM (active)” in [5]; 8.73 µM (active) in assay [6]. For the same molecule, the call in assay [7], in assay [8] and in [9] was inactive.
With `Nc1ccc(S(=O)(=O)c2ccc(N)cc2)cc1`, the Potency result in [1], in [2], in [3], in assay [4], in assay [5] and in assay [6] was “inactive” throughout. Besides, the result in assay [7], in assay [8] and in assay [9] was inactive.
`O=C(O)c1cc(N=Nc2ccc(S(=O)(=O)Nc3ccccn3)cc2)ccc1O`: the Potency entry in [1], in assay [2], in assay [3], in assay [5] and in [6] was “inactive” throughout. Also, in assay [4], the Potency is 23.7 µM (active) and 27.4 µM (active) and 48.6 µM (active). The call in assay [7], in assay [8], in assay [10] and in assay [9] was inactive.
